Measurements taken from PubChem BioAssay (NCI).
Compounds without any hit were thinned out: in the full panel of roughly 83,000, 20% have a hit.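 Compound tested at a single concentration for 48 hours in 96-well plates; a percent growth value below 10 was scored as active.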 Values without a mark were called inactive. The source made the active and inactive calls.

Experiments:
Test in all cases: NCI-60 one-dose screen, 48 h (100 = growth as untreated, 0 = no growth, -100 = all killed)
Settings in all cases: 10 µM
MDA-MB-435 melanoma = test system: MDA-MB-435 melanoma
SW-620 colon = test system: SW-620 colon
MCF7 breast = test system: MCF7 breast
HCT-116 colon = test system: HCT-116 colon
HCC-2998 colon = test system: HCC-2998 colon
KM12 colon = test system: KM12 colon
BT-549 breast = test system: BT-549 breast

| Structure (SMILES) | growth (MDA-MB-435 melanoma) | growth (SW-620 colon) | growth (MCF7 breast) | growth (HCT-116 colon) | growth (HCC-2998 colon) | growth (KM12 colon) | growth (BT-549 breast) |
| --- | --- | --- | --- | --- | --- | --- | --- |
| CS(=O)(=O)Nc1ccc(Nc2c3ccccc3nc3cc(N)ccc23)cc1 | 53.6% | 39.8% | 6.57% (active) | 28% | 35.2% | 5.56% (active) |  |
| COc1cc2c(cc1OCCCN1CCN(c3ncnc4ccccc34)CC1)N=CC1CCCN1C2=O (stereo not drawn) |  | -24% (active) | -17.4% (active) | 11.7% |  | -24.8% (active) |  |
| COc1cc(/C=N/NC(=O)c2ccccc2Nc2cccc(C(F)(F)F)c2)cc(OC)c1OC |  | 3.91% (active) | 5.18% (active) |  | 28.2% | 16.6% |  |
| CC(=O)N1N=C(c2ccc(Cl)cc2)CC1c1sc(Cl)nc1Cl (stereo not drawn) |  | 102% | 85.9% |  | 94.8% | 93.5% | 89.9% |
| CCCCCCCCCCCC[n+]1ccc(C(N)=O)cc1 | 33.6% | 23.6% | 40.2% | 25.6% | 25.8% | -47% (active) |  |
| Cc1ncc(-c2ccoc2)c(NC2CCCCCC2)n1 |  | 111% | 112% | 99.8% | 105% | 105% | 115% |
| O=[N+]([O-])c1cccc(-c2ncc(-c3ccc(Cl)cc3Cl)[nH]2)c1 | 76.5% | -88% (active) | -8.38% (active) | 13.5% | 58.1% | 15.7% |  |
| COc1ccc(/C=C/C(=O)Nc2ccc(-c3nc4ccc(OC)cc4s3)cc2)cc1 | 102% | 114% | 85.3% | 105% | 110% | 111% |  |
| COc1cc(CNc2ccccc2C(=O)N2CCN(C(=O)c3cc(-c4cc(OC)c(OC)c(OC)c4)n4nc(-c5ccccc5)cc4n3)CC2)cc(OC)c1OC | -47.6% (active) | 26.3% | 6.61% (active) | 21.6% | 40.3% | 17.8% |  |
| COc1cc(-c2cc(C(=O)N3CCN(C(=O)c4ccccc4NCc4cccs4)CC3)nc3cc(-c4ccccc4)nn23)cc(OC)c1OC |  | 51% | 23.6% |  | 101% |  | 83.8% |
| Nc1ccn(C2CC(O)C(CO)O2)c(=O)n1 (stereo not drawn) | 107% | 113% | 103% | 109% | 2.98% (active) | 110% |  |
| COc1cc(C)ccc1C(=O)c1ccc(C)cc1OC | -69.8% (active) | 10.1% | 21.1% | 24.8% | 40% | 22.1% |  |
| CCCCCCCC(C)NCCO (stereo not drawn) | 97.6% | 106% | 97.9% | 111% | 105% | 102% |  |
| O=C1/C(=C\c2cn(C(=O)c3ccc(Cl)cc3)c3ccccc23)c2ccccc2N1C(=O)c1ccc(Cl)cc1 | 97.6% | 93.1% | 71.1% | 65.1% |  | 24.3% |  |
| C[N+](C)(C)c1ncnc2nc[nH]c12 | 95.3% | 120% | 90.8% | 97.3% | -10.1% (active) | 110% |  |
| CNc1ccc(CSc2ccc(C)cc2)cc1 | 85.2% | 93.7% | 77% |  | 94% | 62.4% |  |
| O=C(Nc1ccncc1)C(=O)c1cn(S(=O)(=O)c2cc(Cl)cc(Cl)c2)c2ccccc12 | 8.83% (active) | 64.9% | 43.9% | 51.4% | 65.7% | 55.3% |  |
| CC[C@H]1CCC/C=C/[C@@H]2C[C@H](O)C[C@H]2[C@H](O)/C=C/C(=O)O1 | 5.71% (active) | -69% (active) | -73% (active) | -67.8% (active) | -65.8% (active) | -70.5% (active) |  |
| Cc1cc(Cc2cc(C)c(O)c(C)c2)cc(C)c1O | -29% (active) | 21.6% | 22.8% | 30.6% | 74.4% | 39.4% |  |
| COc1ccc2c(c1)[n+]([O-])c(C#N)c(NC(=O)c1ccco1)[n+]2[O-] | 104% | 108% | 90.8% | 99.9% |  | 105% |  |
| Fc1ccc2nc(-c3nc(-c4ccccc4)n4ccccc34)[nH]c2c1 | -19.4% (active) | 26.5% | -12.6% (active) | -31.2% (active) | 29.2% |  |  |
| O=C(Nc1ccncc1)C(=O)c1cn(S(=O)(=O)c2cccc3ccccc23)c2ccccc12 | -7.64% (active) | 71.4% | 52.3% | 45.8% | 64.8% | 55% |  |
| O=C(Nc1ccc(Cl)c(Cl)c1)Nc1c(Oc2ccc(Cl)c(Cl)c2)ccc(Cl)c1S(=O)(=O)O | -31.4% (active) | 23.6% | 24.6% | 23.5% | 25.2% | 33.2% |  |
| CC/C(C)=C(\C)C(=O)O |  | 105% | 98.6% | 109% | 108% | 103% |  |
| O=c1c2ccccc2nc(SCCN2CCCCC2)n1CCc1ccccc1 |  | 89.9% | 63.3% | 74% | 97.9% | 94.2% | 86.3% |
| CC1(O)CCC2CC3OC3(C)CCC3OC3(C)CCC1C2(C)C (stereo not drawn) | 107% | 99.6% | 103% | 100% |  | 111% |  |
| O=C(Nc1nc(-c2ccccc2Cl)cs1)c1cc(-c2ccc(Cl)cc2)nc2ccc(Cl)cc12 |  | 26.7% | 11.2% |  | 90.7% |  | -9.33% (active) |
| Cc1cs/c(=N\NC(=O)c2cc(-c3cc4ccccc4o3)nn2-c2ccccc2)n1-c1ccccc1 | 102% | 93.4% | 73.4% | 83% |  | 98.6% |  |
| COc1ccc2c(c1)sc1nc(-c3ccccc3)c(-c3ccsc3)n12 | -39.6% (active) | 19.4% | 13.5% | 30.8% | 11.6% | 19.4% |  |
